The supplement of paper PMC10849652
Targets with a hit are over-represented here; the source holds about 8,800 in all. About 0.5% of all pairs of compound and target were hits. Values without a mark were called inactive.

Legend:
Assay in all cases: log2 fold change, soluble protein after heating vs DMSO (PISA); higher = thermal stabilisation; K562 lysate, 10 uM; active = over 0.2 and 3.5 SD of the protein, either way, in both replicates (recomputed)
alvocidib = compound: CN1CC[C@H](c2c(O)cc(O)c3c(=O)cc(-c4ccccc4Cl)oc23)[C@H](O)C1 [alvocidib]
In short: (§1)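 Following dounce homogenisation of K562 pellets in PBS pH 7.4 with 1 mM MgCl2, crude extract at 1 mg/mL protein was incubated for 30 min with 10 μM compound. Aliquots were then heated for 3 min over 48°C-58°C and pooled, NP-40 was added to 0.5% at 4°C, and soluble protein was recovered as the supernatant at 21,000xg for 90 min. Channel-sum-equalised TMTpro 16plex LC-MS/MS quantified this protein. Each value, from duplicates, is a log-two fold change in thermal stability relative to solvent controls.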

Tubastatin A = compound: CN1CCc2c(c3ccccc3n2Cc2ccc(C(=O)NO)cc2)C1 [Tubastatin A]
In short: as §1

[1] = compound: CNC(=O)C1=CC=CC=C1NC2=NC(=NC=C2Cl)NC3=C(C=C(C=C3)N4CCOCC4)OC
In short: as §1

defactinib = compound: CNC(=O)c1ccc(Nc2ncc(C(F)(F)F)c(NCc3nccnc3N(C)S(C)(=O)=O)n2)cc1 [defactinib]
In short: as §1

[2] = compound: CNc1nc(-c2ccc3c(N)n[nH]c3c2)cc(N2C[C@@H](C(=O)NC3CCCCC3)CC[C@H]2C)n1
In short: as §1

encorafenib = compound: COC(=O)N[C@@H](C)CNc1nccc(-c2cn(C(C)C)nc2-c2cc(Cl)cc(NS(C)(=O)=O)c2F)n1 [encorafenib]
In short: as §1

[3] = compound: COC(=O)[C@H](CCSC)NC(=O)C1=C(C=C(C=C1)NC[C@H](CS)N)C2=CC=CC=C2
In short: as §1

alisertib = compound: COc1cc(Nc2ncc3c(n2)-c2ccc(Cl)cc2C(c2c(F)cccc2OC)=NC3)ccc1C(=O)O [alisertib]
In short: as §1

[4] = compound: COc1cc2nc(-c3cc(F)ccc3O)nc(N[C@@H]3CNC[C@H]3C(C)(C)O)c2cc1OC
In short: as §1

gefitinib = compound: COc1cc2ncnc(Nc3ccc(F)c(Cl)c3)c2cc1OCCCN1CCOCC1 [gefitinib]
In short: as §1

lapatinib = compound: CS(=O)(=O)CCNCc1ccc(-c2ccc3ncnc(Nc4ccc(OCc5cccc(F)c5)c(Cl)c4)c3c2)o1 [lapatinib]
In short: as §1

crizotinib = compound: C[C@@H](Oc1cc(-c2cnn(C3CCNCC3)c2)cnc1N)c1c(Cl)ccc(F)c1Cl [crizotinib]
In short: as §1

[5] = compound: C[C@H](C1=CC=C(C=C1)C(=O)NC2=C3C=CNC3=NC=C2)N
In short: as §1

duvelisib = compound: C[C@H](Nc1ncnc2nc[nH]c12)c1cc2cccc(Cl)c2c(=O)n1-c1ccccc1 [duvelisib]
In short: as §1

gandotinib = compound: Cc1cc(Nc2cc(CN3CCOCC3)c3nc(C)c(Cc4ccc(Cl)cc4F)n3n2)n[nH]1 [gandotinib]
In short: as §1

tozasertib = compound: Cc1cc(Nc2cc(N3CCN(C)CC3)nc(Sc3ccc(NC(=O)C4CC4)cc3)n2)n[nH]1 [tozasertib]
In short: as §1

doramapimod = compound: Cc1ccc(-n2nc(C(C)(C)C)cc2NC(=O)Nc2ccc(OCCN3CCOCC3)c3ccccc23)cc1 [doramapimod]
In short: as §1

[6] = compound: Cc1cccc(CC(=O)N2CCc3c2ccc(-c2cn(C)c4ncnc(N)c24)c3F)n1
In short: as §1

pictilisib = compound: CS(=O)(=O)N1CCN(Cc2cc3nc(-c4cccc5[nH]ncc45)nc(N4CCOCC4)c3s2)CC1 [pictilisib]
In short: as §1

bafetinib = compound: Cc1ccc(NC(=O)c2ccc(CN3CC[C@H](N(C)C)C3)c(C(F)(F)F)c2)cc1Nc1nccc(-c2cncnc2)n1 [bafetinib]
In short: as §1

UniProt Q9H1K0, sequence (Q9H1K0 whole entry, looked up): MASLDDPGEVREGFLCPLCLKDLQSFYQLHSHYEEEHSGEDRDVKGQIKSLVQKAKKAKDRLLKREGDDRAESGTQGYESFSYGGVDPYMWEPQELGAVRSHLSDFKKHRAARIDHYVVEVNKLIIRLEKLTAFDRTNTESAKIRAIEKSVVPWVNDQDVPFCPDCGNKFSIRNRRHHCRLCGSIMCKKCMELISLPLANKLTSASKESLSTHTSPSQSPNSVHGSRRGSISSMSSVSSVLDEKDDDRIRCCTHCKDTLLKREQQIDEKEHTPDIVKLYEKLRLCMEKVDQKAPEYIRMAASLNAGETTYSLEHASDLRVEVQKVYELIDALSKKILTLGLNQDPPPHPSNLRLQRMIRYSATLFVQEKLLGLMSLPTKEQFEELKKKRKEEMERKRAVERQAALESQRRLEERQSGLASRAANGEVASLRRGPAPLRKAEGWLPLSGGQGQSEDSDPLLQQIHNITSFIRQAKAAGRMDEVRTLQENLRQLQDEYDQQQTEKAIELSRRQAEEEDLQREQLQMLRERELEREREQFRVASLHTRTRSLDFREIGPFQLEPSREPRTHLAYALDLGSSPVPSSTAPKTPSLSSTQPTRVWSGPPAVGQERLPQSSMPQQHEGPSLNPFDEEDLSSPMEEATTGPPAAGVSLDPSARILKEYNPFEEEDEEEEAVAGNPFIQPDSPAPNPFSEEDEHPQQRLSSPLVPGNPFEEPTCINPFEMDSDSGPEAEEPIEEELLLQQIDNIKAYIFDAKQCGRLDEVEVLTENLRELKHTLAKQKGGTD
UniProt Q86VV8, sequence (Q86VV8 whole entry, looked up): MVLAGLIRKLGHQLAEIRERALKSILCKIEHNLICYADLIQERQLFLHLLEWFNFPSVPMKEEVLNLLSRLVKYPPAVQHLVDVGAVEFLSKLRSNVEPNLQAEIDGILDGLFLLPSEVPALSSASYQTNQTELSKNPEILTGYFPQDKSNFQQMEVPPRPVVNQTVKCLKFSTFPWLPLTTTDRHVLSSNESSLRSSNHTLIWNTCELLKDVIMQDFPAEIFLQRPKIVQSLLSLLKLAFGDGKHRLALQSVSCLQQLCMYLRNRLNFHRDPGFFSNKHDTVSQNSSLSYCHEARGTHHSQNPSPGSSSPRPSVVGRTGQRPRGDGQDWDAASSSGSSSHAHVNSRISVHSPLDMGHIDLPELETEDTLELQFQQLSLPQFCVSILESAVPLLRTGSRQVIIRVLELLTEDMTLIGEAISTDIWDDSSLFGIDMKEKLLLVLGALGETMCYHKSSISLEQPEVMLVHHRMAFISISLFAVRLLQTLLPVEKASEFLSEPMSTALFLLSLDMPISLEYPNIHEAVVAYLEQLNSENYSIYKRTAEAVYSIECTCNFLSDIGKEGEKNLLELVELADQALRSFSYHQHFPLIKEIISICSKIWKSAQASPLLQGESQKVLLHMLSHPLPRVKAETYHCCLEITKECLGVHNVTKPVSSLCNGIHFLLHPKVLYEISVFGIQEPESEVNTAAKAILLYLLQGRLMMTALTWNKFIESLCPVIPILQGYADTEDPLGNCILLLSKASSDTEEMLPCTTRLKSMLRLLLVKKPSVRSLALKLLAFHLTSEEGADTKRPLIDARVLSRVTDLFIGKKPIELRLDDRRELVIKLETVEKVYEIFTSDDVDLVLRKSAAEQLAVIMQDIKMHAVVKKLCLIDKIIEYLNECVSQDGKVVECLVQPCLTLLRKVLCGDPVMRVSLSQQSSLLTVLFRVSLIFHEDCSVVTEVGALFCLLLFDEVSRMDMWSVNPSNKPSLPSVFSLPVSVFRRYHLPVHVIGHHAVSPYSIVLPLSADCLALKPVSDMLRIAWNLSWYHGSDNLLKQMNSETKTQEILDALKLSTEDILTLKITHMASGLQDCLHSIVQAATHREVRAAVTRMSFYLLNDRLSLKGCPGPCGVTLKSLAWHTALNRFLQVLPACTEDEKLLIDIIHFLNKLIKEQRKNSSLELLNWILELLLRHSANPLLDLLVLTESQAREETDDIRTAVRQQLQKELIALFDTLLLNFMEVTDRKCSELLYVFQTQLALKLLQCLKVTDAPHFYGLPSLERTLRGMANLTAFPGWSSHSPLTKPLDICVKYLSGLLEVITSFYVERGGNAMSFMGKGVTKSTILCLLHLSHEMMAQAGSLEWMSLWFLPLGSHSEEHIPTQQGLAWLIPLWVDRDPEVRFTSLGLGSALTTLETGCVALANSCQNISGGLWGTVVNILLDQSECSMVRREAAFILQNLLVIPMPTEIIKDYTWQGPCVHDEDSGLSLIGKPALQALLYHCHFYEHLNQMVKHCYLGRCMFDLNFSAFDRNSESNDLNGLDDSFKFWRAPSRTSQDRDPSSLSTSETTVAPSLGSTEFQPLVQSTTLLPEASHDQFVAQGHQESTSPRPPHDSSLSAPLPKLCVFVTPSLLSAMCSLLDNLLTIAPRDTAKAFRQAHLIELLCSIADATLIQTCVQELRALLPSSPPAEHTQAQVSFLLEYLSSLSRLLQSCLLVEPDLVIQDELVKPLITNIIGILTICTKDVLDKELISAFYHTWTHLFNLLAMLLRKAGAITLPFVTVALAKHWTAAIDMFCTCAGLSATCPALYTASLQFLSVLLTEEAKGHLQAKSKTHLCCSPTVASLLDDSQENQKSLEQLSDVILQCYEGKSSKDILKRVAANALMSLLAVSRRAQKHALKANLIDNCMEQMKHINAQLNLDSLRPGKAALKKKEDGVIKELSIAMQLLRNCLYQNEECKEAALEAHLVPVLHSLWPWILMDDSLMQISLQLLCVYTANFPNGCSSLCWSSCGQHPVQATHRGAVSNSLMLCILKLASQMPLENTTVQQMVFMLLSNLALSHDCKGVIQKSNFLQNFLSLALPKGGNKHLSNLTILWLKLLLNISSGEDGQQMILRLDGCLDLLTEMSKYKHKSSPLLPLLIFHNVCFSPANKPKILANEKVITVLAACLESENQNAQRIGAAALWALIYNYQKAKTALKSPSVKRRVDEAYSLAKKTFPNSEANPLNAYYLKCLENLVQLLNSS
UniProt Q8IUH3, sequence (Q8IUH3 whole entry, looked up): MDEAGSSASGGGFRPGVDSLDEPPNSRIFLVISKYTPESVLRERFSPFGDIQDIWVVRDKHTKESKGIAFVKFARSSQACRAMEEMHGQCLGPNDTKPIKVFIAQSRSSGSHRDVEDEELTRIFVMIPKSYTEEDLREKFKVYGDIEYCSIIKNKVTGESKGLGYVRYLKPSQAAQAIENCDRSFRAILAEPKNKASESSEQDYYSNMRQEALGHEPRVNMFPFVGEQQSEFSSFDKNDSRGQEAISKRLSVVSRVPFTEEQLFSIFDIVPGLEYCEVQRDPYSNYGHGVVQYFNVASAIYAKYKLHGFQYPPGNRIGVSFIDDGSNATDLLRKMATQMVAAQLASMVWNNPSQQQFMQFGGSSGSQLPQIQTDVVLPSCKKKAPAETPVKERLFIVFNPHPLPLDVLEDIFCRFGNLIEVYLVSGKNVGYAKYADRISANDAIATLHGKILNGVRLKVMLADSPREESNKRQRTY
UniProt Q9NTN9, sequence (Q9NTN9 whole entry, looked up): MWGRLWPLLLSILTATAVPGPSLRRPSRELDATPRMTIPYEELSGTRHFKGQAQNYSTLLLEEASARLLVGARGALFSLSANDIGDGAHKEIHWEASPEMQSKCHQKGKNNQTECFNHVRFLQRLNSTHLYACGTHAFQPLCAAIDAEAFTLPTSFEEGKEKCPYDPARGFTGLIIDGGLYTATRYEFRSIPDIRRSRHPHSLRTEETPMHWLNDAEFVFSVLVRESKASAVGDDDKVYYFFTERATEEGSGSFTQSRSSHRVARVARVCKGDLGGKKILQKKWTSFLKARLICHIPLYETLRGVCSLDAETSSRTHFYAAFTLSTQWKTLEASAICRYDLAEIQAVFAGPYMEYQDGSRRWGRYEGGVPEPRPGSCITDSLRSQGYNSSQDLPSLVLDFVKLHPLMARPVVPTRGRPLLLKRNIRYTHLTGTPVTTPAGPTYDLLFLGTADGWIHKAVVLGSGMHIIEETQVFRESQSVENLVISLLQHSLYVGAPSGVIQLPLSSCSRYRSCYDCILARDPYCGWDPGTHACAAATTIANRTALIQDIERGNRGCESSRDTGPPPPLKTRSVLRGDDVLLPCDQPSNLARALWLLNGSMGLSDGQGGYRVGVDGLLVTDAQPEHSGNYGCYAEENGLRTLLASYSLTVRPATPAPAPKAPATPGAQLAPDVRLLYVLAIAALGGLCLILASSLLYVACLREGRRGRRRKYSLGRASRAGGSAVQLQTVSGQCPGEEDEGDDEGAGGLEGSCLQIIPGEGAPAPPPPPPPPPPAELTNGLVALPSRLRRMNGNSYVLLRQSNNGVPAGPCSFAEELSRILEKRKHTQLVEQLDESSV
UniProt Q9NVW2, sequence (Q9NVW2 whole entry, looked up): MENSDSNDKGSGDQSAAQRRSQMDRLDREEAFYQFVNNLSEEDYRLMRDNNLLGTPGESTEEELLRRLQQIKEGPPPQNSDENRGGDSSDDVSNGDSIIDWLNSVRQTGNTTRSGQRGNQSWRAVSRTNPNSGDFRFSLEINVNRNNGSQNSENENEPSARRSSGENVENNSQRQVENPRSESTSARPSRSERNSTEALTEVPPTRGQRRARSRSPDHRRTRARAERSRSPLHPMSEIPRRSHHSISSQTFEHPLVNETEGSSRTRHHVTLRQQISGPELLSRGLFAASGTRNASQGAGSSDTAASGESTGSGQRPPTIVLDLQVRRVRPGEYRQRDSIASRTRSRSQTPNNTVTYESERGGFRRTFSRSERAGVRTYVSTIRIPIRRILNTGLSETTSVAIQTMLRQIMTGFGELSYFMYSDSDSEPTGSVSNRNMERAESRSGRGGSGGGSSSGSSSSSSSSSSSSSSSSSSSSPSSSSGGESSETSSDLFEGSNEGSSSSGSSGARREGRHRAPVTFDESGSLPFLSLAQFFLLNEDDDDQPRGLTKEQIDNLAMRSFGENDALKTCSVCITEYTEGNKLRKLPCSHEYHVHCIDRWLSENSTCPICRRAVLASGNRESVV
UniProt Q9Y225, sequence (Q9Y225 whole entry, looked up): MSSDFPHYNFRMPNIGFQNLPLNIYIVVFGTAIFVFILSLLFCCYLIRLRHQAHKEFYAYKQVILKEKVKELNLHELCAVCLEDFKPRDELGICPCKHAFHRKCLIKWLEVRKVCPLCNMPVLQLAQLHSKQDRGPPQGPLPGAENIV

| Target | log2 fold change (alvocidib) | log2 fold change (Tubastatin A) | log2 fold change [1] | log2 fold change (defactinib) | log2 fold change [2] | log2 fold change (encorafenib) | log2 fold change [3] | log2 fold change (alisertib) | log2 fold change [4] | log2 fold change (gefitinib) | log2 fold change (lapatinib) | log2 fold change (crizotinib) | log2 fold change [5] | log2 fold change (duvelisib) | log2 fold change (gandotinib) | log2 fold change (tozasertib) | log2 fold change (doramapimod) | log2 fold change [6] | log2 fold change (pictilisib) | log2 fold change (bafetinib) |
| --- | --- | --- | --- | --- | --- | --- | --- | --- | --- | --- | --- | --- | --- | --- | --- | --- | --- | --- | --- | --- |
| RDH11 (UniProt Q8TC12) | -0.071 | 0.031 | 0.011 | 0 | 0.1 | 0.092 | 0.149 | -0.009 | 0.082 | -0.019 | -0.035 | -0.034 | -0.11 | -0.011 | 0.298 (active) | 0.009 | 0.041 | 0.328 (active) | – | – |
| RPS6KA5 (UniProt O75582) | 0.193 | -0.239 | 0.009 | 0.019 | 0.072 | 0.054 | -0.005 | 0.041 | 0.104 | 0.11 | -0.024 | 0.028 | 0.13 | -0.011 | -0.23 | 0.106 | -0.043 | -0.032 | – | – |
| RTTN (UniProt Q86VV8) | 0.088 | -0.242 | 0.082 | 0.401 | 0.018 | 0.069 | -0.085 | -0.002 | -0.301 | 0.049 | 0.306 | – | -0.053 | 0.067 | -0.289 | -0.07 | – | 0.203 | -0.034 | -0.032 |
| ROCK1 (UniProt Q13464) | 0.004 | 0.013 | -0.029 | -0.02 | 0.039 | -0.004 | -0.019 | -0.045 | 0.022 | -0.004 | -0.003 | 0.011 | – | 0.006 | -0.04 | 0.027 | -0.025 | 0.031 | -0.021 | -0.016 |
| RFWD3 (UniProt Q6PCD5) | -0.057 | 0.065 | 0.051 | 0.082 | -0.057 | 0.1 | -0.052 | 0.114 | – | -0.057 | – | -0.066 | 0.036 | 0.041 | 0.004 | -0.037 | 0.036 | 0.107 | -0.12 | -0.04 |
| RNF123 (UniProt Q5XPI4) | 0.011 | -0.047 | -0.002 | -0.027 | 0.017 | 0.044 | -0.062 | -0.004 | 0.017 | 0.011 | -0.013 | -0.015 | -0.04 | -0.068 | -0.122 | 0.029 | 0.039 | 0.011 | -0.029 | -0.002 |
| RPL31 (UniProt P62899) | -0.013 | 0.032 | -0.042 | -0.024 | 0.044 | -0.016 | 0.035 | 0.033 | -0.015 | -0.035 | -0.01 | 0.016 | -0.006 | 0.004 | 0.005 | -0.006 | -0.041 | 0.029 | 0.009 | -0.023 |
| RPS4X (UniProt P62701) | 0.039 | 0.032 | -0.03 | -0.027 | 0.029 | -0.036 | 0.063 | 0.004 | 0.002 | -0.028 | -0.006 | -0.024 | 0.209 | 0.012 | -0.038 | -0.018 | -0.01 | -0.04 | 0.009 | -0.008 |
| RBSN (UniProt Q9H1K0) | -0.031 | 0.005 | -0.047 | 0.015 | -0.014 | 0.089 | -0.048 | 0.019 | 0.015 | 0.059 | -0.008 | -0.012 | -0.032 | 0.093 | 0.019 | 0.13 | -0.026 | 0.059 | -0.024 | 0.026 |
| RINT1 (UniProt Q6NUQ1) | 0.041 | -0.083 | 0.011 | 0.047 | -0.072 | 0.01 | -0.017 | -0.086 | 0.065 | 0.035 | -0.069 | -0.06 | -0.058 | 0.046 | -0.039 | 0.025 | 0.069 | 0.132 | -0.065 | -0.058 |
| SCCPDH (UniProt Q8NBX0) | -0.051 | 0.044 | 0.05 | 0.028 | 0.333 | -0.076 | 0.129 | -0.011 | 0.005 | -0.063 | 0.108 | 0.394 | -0.179 | 0.195 | 0.869 (active) | -0.052 | -0.102 | 0.034 | 0.006 | -0.015 |
| SAMD4A (UniProt Q9UPU9) | 0.039 | -0.428 | -0.01 | 0.001 | 0.04 | 0.009 | -0.032 | – | 0.035 | – | 0.282 | -0.041 | -0.064 | -0.046 | -0.036 | 0.088 | 0.019 | 0.101 | 0.047 | -0.215 |
| RNF149 (UniProt Q8NC42) | -0.038 | -0.047 | 0.02 | 0.028 | 0.004 | – | – | -0.483 (active) | -0.059 | -0.075 | 0.073 | -0.006 | -0.039 | -0.025 | -0.026 | – | -0.099 | -0.013 | -0.025 | -0.105 |
| RIOK2 (UniProt Q9BVS4) | -0.021 | -0.098 | 0.438 (active) | 0.105 | 0.127 | -0.025 | 0.029 | -0.005 | -0.051 | -0.011 | -0.032 | 0.047 | -0.028 | 0.016 | 0.829 (active) | -0.011 | -0.028 | -0.012 | 0.269 | 0.093 |
| RNF24 isoform 2 (UniProt Q9Y225) | 0.079 | – | 0.003 | – | – | – | – | -0.113 | – | -0.108 | – | -0.074 | -0.173 | – | 0.117 | – | -0.093 | 0.028 | -0.089 | -0.477 |
| RHBDD1 (UniProt Q8TEB9) | -0.018 | – | – | 0.024 | – | 0.063 | 0.054 | – | 0.02 | – | 0.06 | – | 0.036 | – | -0.118 | -0.071 | – | -0.028 | -0.216 | -0.133 |
| RBBP7 (UniProt C9J7L0) | – | – | – | – | – | – | – | 0.089 | – | -0.058 | – | – | – | – | – | – | – | – | – | – |
| RLIM (UniProt Q9NVW2) | – | – | – | – | – | – | – | – | – | – | – | -0.323 | – | – | – | – | -0.044 | – | -0.053 | -0.193 |
| RBM45 (UniProt Q8IUH3) | 0.013 | – | – | – | – | – | – | -0.136 | 0.055 | -0.03 | -0.12 | -0.094 | 0.184 | – | -0.1 | – | 0.014 | 0.077 | – | – |
| SEMA4G isoform 2 (UniProt Q9NTN9) | -0.116 | – | 0.122 | -0.047 | 0.143 | -0.193 | 0.215 | – | – | – | – | -0.084 | 0.036 | -0.294 | 0.019 | 0.082 | -0.053 | -0.024 | – | – |
